A1 inh = inhibitors of the anti-apoptotic protein A1, read as caspase activation; MEF A1-2A-BIM cells, Caspase-Glo 3/7 luminescence, 3 h; percent of clofoctol response, vehicle zero; caspase activation, % (test concentration not listed); actives 0.066% (n = 330,000); AID 2462;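 active means over half of replicate activation scores above 10%, or exactly half above 10 with the replicate mean above 10; inconclusive means replicate mean below 10 yet half the replicates above 10; inactive means over half of replicates below 10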
NALP3 yeast inh = blocks the NALP3 inflammasome reconstituted in yeast; AID 2825; actives 0.39% (n = 330,000); Yeast reconstituted NLRP3/ASC/caspase-1, beta-gal luminescence, 24 h; inhibition, % at 10 µM;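 active means inhibition of 50% or more; inactive means inhibition below 50%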;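 further: plate controls were induced DMSO wells for no effect and uninduced yeast grown without galactose for full effect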
CHT block = human CHT choline transport inhibition. Q9GZV3. CHT-expressing cells, membrane potential dye, choline response; stronger effect = lower value. B-score at 10 µM. actives 0.86% (n = 310,000). AID 488975;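 active means B-score over 3 SD under the library average, and starting fluorescence ratio not unusually high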;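 further: choline stimulus applied at its EC90 after an EC20 pre-addition; B-score computed on integrated fluorescence ratio after choline addition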
Target sequence (Q9GZV3 whole entry, looked up): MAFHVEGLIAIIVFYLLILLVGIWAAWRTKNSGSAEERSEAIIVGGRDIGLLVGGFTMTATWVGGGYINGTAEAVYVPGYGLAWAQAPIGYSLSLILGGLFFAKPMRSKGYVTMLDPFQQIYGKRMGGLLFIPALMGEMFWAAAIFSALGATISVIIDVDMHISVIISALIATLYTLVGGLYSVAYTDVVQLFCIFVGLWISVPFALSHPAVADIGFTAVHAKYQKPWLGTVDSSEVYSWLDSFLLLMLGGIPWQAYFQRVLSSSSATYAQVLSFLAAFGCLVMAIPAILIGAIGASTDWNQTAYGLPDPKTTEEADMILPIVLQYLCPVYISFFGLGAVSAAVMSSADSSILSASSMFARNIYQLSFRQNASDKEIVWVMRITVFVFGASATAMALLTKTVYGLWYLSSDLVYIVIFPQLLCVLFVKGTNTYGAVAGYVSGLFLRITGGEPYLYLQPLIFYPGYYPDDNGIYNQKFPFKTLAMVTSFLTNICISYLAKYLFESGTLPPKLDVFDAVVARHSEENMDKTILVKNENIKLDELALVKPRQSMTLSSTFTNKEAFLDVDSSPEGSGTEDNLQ
SUMO Mot1 rescue = blocks SUMOylation pathway, rescuing yeast Mot1-301 growth. S. cerevisiae Mot1-301 growth rescue, ATP luminescence, 38.5C; percent above DMSO median, 100 means doubled. growth rescue, % at 18.8 µM. AID 2716. actives 1% (n = 320,000);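 active means every valid replicate shows activation above 250% relative to neutral control wells; inactive means the rest, any valid replicate at or below 250%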;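 further: OY570 slx delta 5 strain wells were the positive control but not used for scaling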
NALP1 yeast inh = inhibitors of NALP1 inflammasome in yeast; S. cerevisiae NALP1/ASC/caspase-1 growth, X-gal OD620, 72 h; inhibition, % at 10 µM; actives 0.61% (n = 280,000); in the data active means inhibition mostly above about 24%, no sharp cut-off; inactive means mostly below about 32%
CHT PAM = allosterically activates the human high affinity choline transporter; CHT-expressing cells, membrane potential dye, choline EC20; stronger effect = higher value; LV-AA mutant CHT in HEK293 cells; B-score at 10 µM; actives 0.49% (n = 310,000);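 active means initial fluorescence not abnormally high and integrated response B-score, plate-corrected, over 3 SD above library mean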
CHT activ conf = confirmation of human choline transporter (CHT) activators. shares compounds with CHT PAM. CHT-expressing cells, membrane potential dye fluorescence (FDSS); % of choline EC20–EC90 response window; HEK293 expressing CHT LV-AA mutant; choline added at its EC20. activation, % at 10 µM. actives 91% (n = 2,500). AID 504833;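 active means primary screen active, with duplicate mean activation above negative control mean plus 3 SD, cut at about 11% in these data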
HEK293 MP dye = activity in parental HEK293 cells lacking CHT. actives 62% (n = 2,500). ratio readout change at 10 µM, hits read low. shares compounds with CHT PAM. membrane potential dye fluorescence (FDSS); measured after EC20 choline addition;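 active means duplicate-averaged ratio beyond 3 SD from buffer wells, up or down, though filed actives are nearly all decreases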
* = called active by the depositor; i = inactive; ? = inconclusive; . = not tested or not shown. Only some compounds are listed: those with a hit (about 3% of all), similar ones and a draw of the others.

SMILES	A1 inh	NALP3 yeast inh	CHT block	SUMO Mot1 rescue	NALP1 yeast inh	CHT PAM	CHT activ conf	HEK293 MP dye
CN(CC(=O)Nc1ccncc1)S(=O)(=O)c1ccc(Br)cc1	1	13	i	12	9	i	.	.
COc1cccc(N2CCc3c(C)nc4ccc(Cl)cc4c32)c1	0	.	i	-15	2	i	42*	-29*
CCC(=O)NCCc1nc2cc(NC(=O)c3ccco3)ccc2n1C	0	9	i	-4	-2	i	.	.
Cc1c(C(=O)N(CCO)Cc2ccccc2)oc2c(F)cccc12	-1	23	i	5	-4	i	.	.
c1ccc(-c2cn(-c3ccccc3)c3[n+]2CCS3)cc1	2	1	i	84	1	6.8*	56*	-34*
Cc1cc(C)nc(/N=C(\N)Nc2ccc([N+](=O)[O-])cc2)n1	0	9	i	9	22	i	.	.
Cc1cccc(NC(=O)CSCC(=O)Nc2cc(Cl)ccc2N2CCN(C)CC2)c1	0	14	i	16	18	i	.	.
COc1ccc(C(CNC(=O)CSc2ccc(Br)cc2C)N2CCOCC2)cc1 (configuration not stated)	-1	-5	i	-4	.	i	-1	i
Cc1cnccc1CNC(=O)CC1C(=O)NCCN1CC(C)(C)C (configuration not stated)	0	10	i	-11	15	i	.	.
CCc1nc2ccc(C(=O)NCCCN3CCN(c4ccccc4F)CC3)cc2nc1CC	0	18	i	-2	-3	i	.	.
COc1ccccc1C1CC(c2ccc(Cl)cc2)Nc2ncnn21 (configuration not stated)	0	11	i	-11	6	i	30*	i
COc1ccc(CN(C)C(=O)c2ccccc2Sc2ccccc2C#N)cc1OC	0	1	i	i	18	i	.	.
CC1CCN(CCCNC(=O)c2ccc(CSCc3cccc(Cl)c3)o2)CC1	1	10	i	-3	17	8.3*	49*	-35*
Cn1c(-c2ccccc2)cc2ccccc21	1	11	i	23	11	i	.	.
CCN(CC)CCNc1nc2c(c(=O)[nH]c(=O)n2C)n1CC(O)COc1ccc(Cl)cc1Cl (configuration not stated)	-1	4	i	-4	32	9.5*	53*	-53*
CCN(CC)CCn1c(=N)n(CC(O)COc2cccc(C)c2)c2ccccc21 (configuration not stated)	0	11	i	-10	18	6.4*	54*	i
Cc1cc(C)n2nc3nc4c(cc3c2n1)CCCC4	-1	8	i	33	16	7*	41*	-47*
Cc1cc(=O)oc2c(C)c(OCC(=O)NC3CC(C)(C)NC(C)(C)C3)ccc12	2	1	i	-12	24	8.2*	47*	-54*
O=C(N/N=C\c1cn[nH]c1-c1ccccc1)c1ccc([N+](=O)[O-])cc1	0	14	i	2	34	i	.	.
Cc1nnc(Sc2cc(C(=O)NCCCN(C)Cc3ccccc3)c3ccccc3n2)s1	1	6	i	-19	7	6.5*	24*	-29*
CC(C)C(NC(=O)c1ccc(Cl)cc1Cl)C(=O)NCCc1ccccn1 (configuration not stated)	.	12	.	.	.	.	.	.
Cc1cc(C)cc(C(=O)N(CCc2ccccc2)C2CC3CCC(C2)N3C)c1 (configuration not stated)	0	21	i	83	14	i	.	.
O=C(CSc1ccc2nnc(-c3cccnc3)n2n1)N1CCOCC1	1	0	i	-2	6	7.1*	30*	-26*
COC(=O)c1ccc(C2/C(=C(\O)c3ccc4c(c3)OCCO4)C(=O)C(=O)N2c2nnc(C)s2)cc1 (configuration not stated)	-1	6	i	60	6	i	.	.
CN=Cc1c(NC)nc2c(C)cccn2c1=O	0	14	i	5	12	9.3*	43*	-27*
SMILES	A1 inh	NALP3 yeast inh	CHT block	SUMO Mot1 rescue	NALP1 yeast inh	CHT PAM	CHT activ conf	HEK293 MP dye
Cc1nn(C)c(C)c1CN(C(=O)C1CCC(=O)N(C2CCCCCC2)C1)C(C)C (configuration not stated)	3	11	i	12	7	i	.	.
Cn1c(=O)c2c(nc(CN3CCCCC3)n2CCc2ccccc2)n(C)c1=O	0	13	i	8	13	12*	47*	i
O=C(COC(=O)C1CC2CCCC(C1)C2=O)NNC(=O)c1ccccc1F (configuration not stated)	0	1	i	42	.	i	.	.
COc1cc(/C=C/C(=O)OCC(=O)NCCc2ccc(F)cc2)ccc1OC(F)F	0	10	.	-20	.	.	.	.
OCCN1CCN(CC(O)COc2ccc3c(c2)OCO3)CC1 (configuration not stated)	0	11	i	10	4	i	.	.
O=C(NC(=S)Nc1ccccc1[N+](=O)[O-])c1cncc(Br)c1	1	26	i	3	-3	i	.	.
O=C(/C=C\N1CCOCC1)c1ccc(Br)cc1	-3	16	i	29	-26	i	.	.
Cc1nn(-c2ccccc2)c(Cl)c1CN(C(=O)CCl)c1cccc2ccccc12	3	16	i	-9	24	9*	36*	i
Cc1ccc(-n2c(-c3ccccc3)c[n+]3c2CCc2ccccc2-3)c(C)c1	-2	-3	i	35	-34	i	.	.
O=C(c1ccccn1)N1CCCC(N2CCN(c3cccc(C(F)(F)F)c3)CC2)C1 (configuration not stated)	0	11	i	37	20	i	.	.
COc1ccc(NC(=O)CN(C)C(=O)c2c(-c3ccccc3Cl)noc2C)cc1	0	-1	i	19	.	i	.	.
Cc1cc(C)c(-n2c(O)c(C=NCCN3CCOCC3)c(=O)[nH]c2=O)c(C)c1	0	38	i	-17	-4	9.8*	17*	i
COc1ccc(-c2nc3c(-c4ccccc4)cnn3cc2C)cc1F	0	4	i	30	-3	i	.	.
CNC(=S)N/N=C/c1ccc(-c2cc([N+](=O)[O-])ccc2Cl)o1	0	4	i	-3	16	i	.	.
CCN(CC)CCNC1=NCCn2c1cc1cc(OC)ccc12	0	0	i	184	-3	8.2*	60*	-51*
CCCCNC(=O)CCC(=O)Nc1ccc2nc(N3CCC(C)CC3)cc(C)c2c1	1	16	i	-12	3	i	38*	-35*
CCC[n+]1c2ccccc2cc2ccccc21	0	25	i	-6	-2	i	76*	-71*
C=CCOc1ccc(Br)cc1CNCCCN1CCOCC1	0	1	i	79	20	i	29*	i
CCC(C)Sc1cc(-c2nc3ccc(C)cn3c2NCc2ccccc2)ccc1OC (configuration not stated)	0	.	i	11	.	7.7*	22*	-25*

Compound activity: PubChem, several laboratories
